According to PubChem BioAssay (EPA / NIEHS):
Active and inactive are the calls of the source. The calls were made as follows: active = hit-call score of the fitted dose curve at least 0.9, where 1 is the maximum; inactive = score below 0.9.

Assays:
[1] = ATG_E_Box_CIS: Attagene CIS-FACTORIAL HepG2 Assay for human Enhancer Box (E-box) (AID 2282936); conditions: HepG2 E-box cis-reporter transcription, actives raise or lower the signal
In short: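 Endogenous transcription factor activity was sensed in human HepG2 liver cells through transfected cis-promoter reporter units. After 24 h of dosing, total RNA was reverse-transcribed and reporter cDNA resolved by capillary electrophoresis.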

[2] = ATG_M_61_CIS: Attagene CIS-FACTORIAL HepG2 Assay for M61 Transcription Factor (Internal Marker) (AID 2282937); conditions: HepG2 Attagene CIS-FACTORIAL M61 internal marker reporter; actives raise or lower the signal
In short: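 This endpoint serves as an internal background control within a multiplexed HepG2 cis-reporter panel. Cells are exposed for 24 h; reporter mRNA is amplified, fluorescently labelled and sized by capillary electrophoresis, with DMSO as negative control.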

[3] = ATG_EGR_CIS: Attagene CIS-FACTORIAL HepG2 Assay for human Early Growth Response 1 (EGR1) (AID 2282938); conditions: HepG2 Attagene CIS-FACTORIAL EGR reporter mRNA; actives raise or lower the signal
In short: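 HepG2, transient MRTU transfection (cis promoters), 24 h compound. RNA → RT (oligo-dT) → PCR → 6-FAM labelling → HpaI cut → CE fluorescence. Bidirectional fit, DMSO baseline.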

[4] = ATG_M_19_CIS: Attagene CIS-FACTORIAL HepG2 Assay for M19 Transcription Factor (Internal Marker) (AID 2282939); conditions: HepG2 Attagene CIS-FACTORIAL M19 internal marker reporter; actives raise or lower the signal
In short: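 HepG2 cells transiently transfected with cis-regulated multiple reporter transcription units were dosed for 24 h; reporter mRNA was quantified by RT-PCR, 6-FAM primer-extension labelling, HpaI digestion and capillary electrophoresis, with bidirectional fitting against DMSO baseline.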

[5] = ATG_Ets_CIS: Attagene CIS-FACTORIAL HepG2 Assay for human Erythroblast Transformation Specific (ETS) (AID 2282941); conditions: HepG2 ETS cis-reporter transcription, actives raise or lower the signal
In short: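 RT-PCR/capillary electrophoresis fluorescence read-out of reporter mRNA; HepG2 transient multi-reporter transfection; 24 h compound exposure; gain or loss of signal fitted bidirectionally relative to DMSO.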

[6] = target: Hepatocyte nuclear factor 3-beta (Homo sapiens) (UniProt Q9Y261); assay: ATG_FoxA2_CIS: Attagene CIS-FACTORIAL HepG2 Assay for human Forkhead box A2 (FOXA2) (AID 2282942); conditions: HepG2 cis-reporter transcription factor activity, 24 h; actives raise or lower the signal
In short: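 Cells: HepG2, transient multiplex reporter transfection. Exposure 24 h. Detection: reporter-specific RT-PCR, fluorescent labelling, restriction digest, capillary electrophoresis. Analysis: bidirectional curve fit, DMSO as negative control.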

[7] = ATG_FoxO_CIS: Attagene CIS-FACTORIAL HepG2 Assay for human Forkhead box O (FoxO) (AID 2282943); conditions: HepG2 Attagene cis-reporter, FoxO element, mRNA; actives raise or lower the signal
In short: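 24 h chemical exposure, HepG2 with transient cis-MRTU transfection. RNA extraction, oligo(dT) RT, reporter-specific PCR, primer-extension labelling, HpaI digestion, CE fragment analysis; bidirectional fit, DMSO baseline.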

[8] = ATG_GATA_CIS: Attagene CIS-FACTORIAL HepG2 Assay for human GATA Binding Protein (AID 2282944); conditions: HepG2 GATA cis-element reporter, Attagene multiplex mRNA; actives raise or lower the signal
In short: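 HepG2 cells transiently transfected with multiplexed cis-element reporter units reflecting endogenous transcription factor activity; reporter mRNA measured after 24 h dosing by RT-PCR, 6-FAM labeling, HpaI digestion and capillary electrophoresis. Bidirectional fitting versus DMSO baseline.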

[9] = ATG_GRE_CIS: Attagene CIS-FACTORIAL HepG2 Assay for human Glucocorticoid Response Elements (GRE) (AID 2282947); conditions: HepG2 GRE cis-reporter, Attagene multiplex mRNA; actives raise or lower the signal
In short: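 Cells (HepG2) bearing transfected cis-promoter reporter transcription units were treated with chemical for 24 hours. Reporter mRNA was measured via RT-PCR with capillary electrophoresis, and activity was fitted in both directions relative to DMSO.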

[10] = ATG_ISRE_CIS: Attagene CIS-FACTORIAL HepG2 Assay for human Interferon Regulatory Factor 1 (IRF1) binding to an Interferon-Stimulated Response Element (ISRE) (AID 2282948); conditions: HepG2 ISRE cis-reporter (Attagene), mRNA transcription readout; actives raise or lower the signal
In short: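 Read-out: fluorescent RT-PCR products resolved by capillary electrophoresis, reporting endogenous transcription factor activity via ISRE-driven reporter mRNA in transfected HepG2 cells dosed for 24 h; gain or loss fitted relative to DMSO.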

[11] = ATG_M_32_CIS: Attagene CIS-FACTORIAL HepG2 Assay for M32 Transcription Factor (Internal Marker) (AID 2282949); conditions: HepG2 Attagene cis-factorial M32 reporter, mRNA; actives raise or lower the signal;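 also: background control marker of the multiplexed CIS panel rather than a real target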
In short: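 HepG2 human liver cells transiently transfected with cis-promoter-driven multiple reporter transcription units, dosed 24 h. Reporter mRNA quantified by RT-PCR, FAM-labelled primer extension, HpaI digest and capillary electrophoresis; bidirectional fit versus DMSO baseline.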

[12] = ATG_M_06_CIS: Attagene CIS-FACTORIAL HepG2 Assay for M06 Transcription Factor (Internal Marker) (AID 2282950); conditions: HepG2 Attagene CIS-FACTORIAL M06 internal marker reporter; actives raise or lower the signal
In short: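 HepG2 cells transiently transfected with cis-regulated multiple reporter transcription units were exposed to chemical for 24 h; reporter mRNA was quantified by RT-PCR, 6-FAM primer labelling, HpaI digestion and capillary electrophoresis, fitted bidirectionally against DMSO.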

[13] = target: Hypoxia-inducible factor 1-alpha (Homo sapiens) (UniProt Q16665); assay: ATG_HIF1a_CIS: Attagene CIS-FACTORIAL HepG2 Assay for human Hypoxia Inducible Factor 1 (HIF1A) (AID 2282951); conditions: HepG2 Attagene cis-factorial HIF1a reporter transcription; actives raise or lower the signal
In short: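 HepG2, transient cis-reporter library, 24 h dosing. RNA → RT (oligo dT) → PCR → 6-FAM primer extension → HpaI → CE. Bidirectional curve fit vs DMSO.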

[14] = target: Heat shock factor protein 1 (Homo sapiens) (UniProt Q00613); assay: ATG_HSE_CIS: Attagene CIS-FACTORIAL HepG2 Assay for human Heat Shock Transcription Factor 1 (HSE) (AID 2282953); conditions: HepG2 HSE cis-reporter, Attagene RNA transcription; actives raise or lower the signal
In short: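 HepG2 cells transiently transfected with multiple reporter transcription units under cis-regulatory promoter control, measuring endogenous transcription factor activity. After 24 h chemical exposure, reporter mRNA quantified by RT-PCR, fluorescent labelling, HpaI digestion and capillary electrophoresis; bidirectional fit versus DMSO.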

[15] = ATG_MRE_CIS: Attagene CIS-FACTORIAL HepG2 Assay for human Metal Responsive Element (MRE) (AID 2282954); conditions: HepG2 MRE cis-reporter transcription, Attagene multiplex; actives raise or lower the signal
In short: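 Cells were transfected with cis-promoter reporter transcription units, then dosed for 24 h. RNA was reverse-transcribed, amplified, fluorescently labelled and resolved by capillary electrophoresis, and activity was fitted in both directions relative to DMSO.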

[16] = ATG_PBREM_CIS: Attagene CIS-FACTORIAL HepG2 Assay for human Phenobarbital-responsive Enhancer Module (PBREM) (AID 2282955); conditions: HepG2 PBREM cis-reporter, Attagene multiplexed transcription; actives raise or lower the signal
In short: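 HepG2, transient MRTU transfection, 24 h dosing; RNA → oligo(dT) RT → PCR → 6-FAM extension → HpaI → CE. Bidirectional fit vs DMSO.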

[17] = target: Bile acid receptor (Homo sapiens) (UniProt Q96RI1); assay: ATG_IR1_CIS: Attagene CIS-FACTORIAL HepG2 Assay for human Nuclear Receptor Subfamily 1 Group H Member 4 (NR1H4), IR1 submotif (AID 2282946); conditions: IR1 reporter transcription, actives raise or lower the signal
In short: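 Readout: reporter transcript levels by RT-PCR with fluorescent capillary electrophoresis, from HepG2 cells transiently transfected with multiplexed cis-regulated reporters and dosed 24 h. Gain- or loss-of-signal fitted versus DMSO negative control.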

[18] = ATG_GLI_CIS: Attagene CIS-FACTORIAL HepG2 Assay for human Zinc Finger Protein GLI1 (AID 2282945); conditions: HepG2, Attagene cis-factorial reporter mRNA, GLI element; actives raise or lower the signal
In short: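 HepG2 cells transiently transfected with cis-promoter multiplexed reporter units report endogenous transcription factor activity. After 24 h chemical exposure, reporter mRNA was quantified by RT-PCR, 6-FAM labelling, HpaI digestion and capillary electrophoresis, with bidirectional fitting against DMSO.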

[19] = target: Hepatocyte nuclear factor 6 (Homo sapiens) (UniProt Q9UBC0); assay: ATG_HNF6_CIS: Attagene CIS-FACTORIAL HepG2 Assay for human Hepatocyte Nuclear Factor 6 (HNF6) (AID 2282952); conditions: HepG2 Attagene cis-factorial HNF6 reporter transcription; actives raise or lower the signal
In short: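 Readout: fluorescent reporter-transcript fragments resolved by capillary electrophoresis after RT-PCR, reflecting endogenous factor activity in transfected HepG2. Exposure 24 h. Gain or loss of signal fitted bidirectionally against DMSO.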

Measured: AC50

Sequence of Bile acid receptor (Homo sapiens) (Q96RI1 whole entry, looked up): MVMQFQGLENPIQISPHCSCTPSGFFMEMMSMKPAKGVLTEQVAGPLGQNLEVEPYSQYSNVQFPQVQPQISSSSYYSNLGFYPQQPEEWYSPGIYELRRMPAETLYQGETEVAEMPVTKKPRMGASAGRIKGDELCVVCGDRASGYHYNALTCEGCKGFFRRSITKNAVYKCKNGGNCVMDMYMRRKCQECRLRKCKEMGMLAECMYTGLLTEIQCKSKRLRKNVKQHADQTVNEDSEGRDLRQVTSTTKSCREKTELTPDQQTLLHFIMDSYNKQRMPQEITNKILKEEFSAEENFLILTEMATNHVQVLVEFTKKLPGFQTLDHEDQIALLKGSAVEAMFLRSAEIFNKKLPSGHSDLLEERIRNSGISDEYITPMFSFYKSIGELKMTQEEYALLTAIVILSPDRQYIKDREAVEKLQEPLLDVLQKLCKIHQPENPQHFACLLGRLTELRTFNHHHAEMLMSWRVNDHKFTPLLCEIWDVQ
Sequence of Heat shock factor protein 1 (Homo sapiens) (Q00613 whole entry, looked up): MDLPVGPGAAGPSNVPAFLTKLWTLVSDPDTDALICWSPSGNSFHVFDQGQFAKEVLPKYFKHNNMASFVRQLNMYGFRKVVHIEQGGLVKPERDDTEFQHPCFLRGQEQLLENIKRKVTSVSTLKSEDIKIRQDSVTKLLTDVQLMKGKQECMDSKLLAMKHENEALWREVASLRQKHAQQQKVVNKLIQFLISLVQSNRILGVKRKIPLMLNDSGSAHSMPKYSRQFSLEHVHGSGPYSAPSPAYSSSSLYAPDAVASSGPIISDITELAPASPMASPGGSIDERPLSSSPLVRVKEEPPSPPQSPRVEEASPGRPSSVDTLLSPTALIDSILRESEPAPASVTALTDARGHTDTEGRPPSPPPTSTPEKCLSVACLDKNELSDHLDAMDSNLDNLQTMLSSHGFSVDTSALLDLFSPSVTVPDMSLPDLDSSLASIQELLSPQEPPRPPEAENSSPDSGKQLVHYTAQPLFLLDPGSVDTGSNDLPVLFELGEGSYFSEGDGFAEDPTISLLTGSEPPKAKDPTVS
Sequence of Hepatocyte nuclear factor 3-beta (Homo sapiens) (Q9Y261 whole entry, looked up): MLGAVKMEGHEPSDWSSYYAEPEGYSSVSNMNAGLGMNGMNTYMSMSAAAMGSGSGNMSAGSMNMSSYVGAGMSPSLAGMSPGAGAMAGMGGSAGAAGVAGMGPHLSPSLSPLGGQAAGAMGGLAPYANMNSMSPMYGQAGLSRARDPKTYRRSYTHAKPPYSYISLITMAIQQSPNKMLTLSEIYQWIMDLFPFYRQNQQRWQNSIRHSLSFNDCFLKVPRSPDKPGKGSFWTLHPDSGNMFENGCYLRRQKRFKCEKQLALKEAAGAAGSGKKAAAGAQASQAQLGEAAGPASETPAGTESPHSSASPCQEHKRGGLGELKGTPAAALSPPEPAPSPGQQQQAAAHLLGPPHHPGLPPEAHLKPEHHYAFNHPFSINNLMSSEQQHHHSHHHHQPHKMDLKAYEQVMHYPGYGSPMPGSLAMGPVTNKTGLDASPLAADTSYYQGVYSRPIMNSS
Sequence of Hepatocyte nuclear factor 6 (Homo sapiens) (Q9UBC0 whole entry, looked up, the tested form may be a part): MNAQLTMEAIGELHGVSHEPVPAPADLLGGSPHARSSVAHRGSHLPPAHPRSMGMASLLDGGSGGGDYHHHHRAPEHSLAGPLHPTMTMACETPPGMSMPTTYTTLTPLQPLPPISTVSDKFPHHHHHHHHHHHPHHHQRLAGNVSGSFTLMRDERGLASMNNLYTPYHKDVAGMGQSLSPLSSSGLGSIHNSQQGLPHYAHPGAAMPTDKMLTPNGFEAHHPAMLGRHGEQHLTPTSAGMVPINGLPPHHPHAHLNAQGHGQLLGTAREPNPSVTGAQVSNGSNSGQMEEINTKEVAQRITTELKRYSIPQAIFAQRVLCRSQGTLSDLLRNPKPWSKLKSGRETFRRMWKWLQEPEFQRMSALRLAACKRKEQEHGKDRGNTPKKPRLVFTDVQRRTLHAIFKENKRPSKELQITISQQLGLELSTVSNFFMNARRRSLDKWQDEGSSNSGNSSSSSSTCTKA
Sequence of Hypoxia-inducible factor 1-alpha (Homo sapiens) (Q16665 whole entry, looked up): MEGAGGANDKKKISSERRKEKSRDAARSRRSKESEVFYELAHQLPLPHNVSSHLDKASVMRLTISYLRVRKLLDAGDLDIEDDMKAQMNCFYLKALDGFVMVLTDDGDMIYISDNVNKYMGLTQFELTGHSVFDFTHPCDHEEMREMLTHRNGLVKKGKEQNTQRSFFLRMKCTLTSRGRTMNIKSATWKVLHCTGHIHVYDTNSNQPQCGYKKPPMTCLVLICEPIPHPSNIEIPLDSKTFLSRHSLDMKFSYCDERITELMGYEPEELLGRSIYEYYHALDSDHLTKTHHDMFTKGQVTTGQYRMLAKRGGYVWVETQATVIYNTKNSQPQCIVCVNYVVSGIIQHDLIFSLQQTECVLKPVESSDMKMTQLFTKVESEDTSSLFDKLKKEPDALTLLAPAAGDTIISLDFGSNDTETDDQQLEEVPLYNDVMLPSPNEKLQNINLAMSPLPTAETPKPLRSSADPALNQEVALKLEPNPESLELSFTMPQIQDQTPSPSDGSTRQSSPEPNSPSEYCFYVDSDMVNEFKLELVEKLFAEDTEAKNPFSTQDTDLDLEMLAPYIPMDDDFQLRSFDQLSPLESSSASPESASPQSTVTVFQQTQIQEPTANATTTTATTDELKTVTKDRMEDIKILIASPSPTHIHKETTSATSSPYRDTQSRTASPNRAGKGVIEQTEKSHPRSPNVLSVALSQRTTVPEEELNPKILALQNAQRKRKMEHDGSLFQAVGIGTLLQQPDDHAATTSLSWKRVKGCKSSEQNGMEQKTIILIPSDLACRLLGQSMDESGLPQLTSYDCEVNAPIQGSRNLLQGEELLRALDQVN

COC(CC(C)CCCC(C)(C)O)OC (configuration not stated)
not listed: [17] | [18] | [19]
inactive: all other assays above

CC1(C)C2=CCCC(C)(C)[C@]23CC[C@H]1C3
active: [15] 100 µM
not listed: [9] | [18] | [19]
inactive: all other assays above

O=C1OC(=O)c2c(Br)c(Br)c(Br)c(Br)c21
active: [7] 165 µM
not listed: [9] | [11] | [17]
inactive: all other assays above

CC(C)(C)OC(=O)c1ccc(O)cc1
active: [14] 159 µM | [15] 100 µM
not listed: [7] | [16]
inactive: all other assays above

CC1CC(O)CC(C)(C)C1 (configuration not stated)
not listed: [11] | [14] | [18] | [19]
inactive: all other assays above

OCc1ccc(Cl)cc1Cl
not listed: [9] | [11] | [18]
inactive: all other assays above

O=C(O)COCC(=O)O
not listed: [7]
inactive: all other assays above

FC(F)(F)COCC(F)(F)F
not listed: [7] | [9]
inactive: all other assays above

CN1C(=O)c2ccccc2C1=O
not listed: [16] | [17] | [18]
inactive: all other assays above
